In the supplement of paper PMC10849652:
About 7,900 targets were measured; listed, in parts, are those with a hit and a random draw of the rest. About 0.6% of all pairs of compound and target were hits. A number with no mark means an inactive call.

Tests used:
Experiment in all cases: log2 fold change, soluble protein after heating vs DMSO (PISA); higher = thermal stabilisation; K562 cells, 10 uM, 30 min; active = over 0.2 and 3.5 SD of the protein, either way, in both replicates (recomputed)
volasertib = compound: CC[C@@H]1C(=O)N(C)c2cnc(Nc3ccc(C(=O)N[C@H]4CC[C@H](N5CCN(CC6CC6)CC5)CC4)cc3OC)nc2N1C(C)C [volasertib]
Procedure, shortened: (§1)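 Soluble protein was quantified by TMTpro 16plex LC-MS/MS after channel sums were equalised. It was obtained as the supernatant after 21,000xg for 90 min from pooled aliquots of K562 cells (2×10^6 cells/mL, 10 μM compound, 30 min) heated for 3 min across 48°C-58°C and extracted in PBS with 0.5% NP-40 at 4°C. Thermal stability values are relative to control samples and come from duplicates. They are given as log2 fold changes.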

[1] = compound: CC[C@H](C)N1C=C(C2=C(C=C(C=C21)C3=CN=C(C=C3)N4CCNCC4)C(=O)NCC5=C(C=C(NC5=O)C)C)C
Procedure, shortened: as §1

[2] = compound: CCn1cc(-c2ccnc3[nH]c(-c4cccc(CN(C)C)c4)cc23)c(-c2ccc(NC(=O)N(C)C)cc2)n1
Procedure, shortened: as §1

[3] = compound: CN1C2=C(C3=C1C(=O)N(N=C3)CC4=CC(=CC=C4)N)SC(=C2)S(=O)C
Procedure, shortened: as §1

[4] = compound: CN1CCC(CNc2ccc3ncc(-c4cccc(OC(F)(F)F)c4)n3n2)CC1
Procedure, shortened: as §1

[5] = compound: CC[C@@H]1C(=O)N(C)c2cnc(Nc3ccc(C(=O)NC4CCN(C)CC4)cc3OC)nc2N1C1CCCC1
Procedure, shortened: as §1

epoxomicin = compound: CC[C@H](C)[C@@H](C(=O)N[C@@H]([C@@H](C)O)C(=O)N[C@@H](CC(C)C)C(=O)[C@]1(CO1)C)NC(=O)[C@H]([C@@H](C)CC)N(C)C(=O)C [epoxomicin]
Procedure, shortened: as §1

[6] = compound: CCn1c(C(=O)N(C2CC2)C2CC2)cc2c3c(ncn3C)c(Nc3cc(C)n(C)n3)nc21
Procedure, shortened: as §1

[7] = compound: CN(C)CC(=O)Nc1ccc2[nH]c(=O)c3ccccc3c2c1
Procedure, shortened: as §1

rosiglitazone = compound: CN(CCOC1=CC=C(C=C1)C[C@H]2C(=O)NC(=O)S2)C3=CC=CC=N3 (racemic) [rosiglitazone]
Procedure, shortened: as §1

Target: RBM6 (UniProt P78332)
- log2 fold change (volasertib): -0.148
- log2 fold change [1]: 0.094
- log2 fold change [2]: 0.148
- log2 fold change [3]: 0.109
- log2 fold change [4]: 0.175

Target: RAPGEF4 (UniProt Q8WZA2)
Sequence of UniProt Q8WZA2 (Q8WZA2 whole entry, looked up): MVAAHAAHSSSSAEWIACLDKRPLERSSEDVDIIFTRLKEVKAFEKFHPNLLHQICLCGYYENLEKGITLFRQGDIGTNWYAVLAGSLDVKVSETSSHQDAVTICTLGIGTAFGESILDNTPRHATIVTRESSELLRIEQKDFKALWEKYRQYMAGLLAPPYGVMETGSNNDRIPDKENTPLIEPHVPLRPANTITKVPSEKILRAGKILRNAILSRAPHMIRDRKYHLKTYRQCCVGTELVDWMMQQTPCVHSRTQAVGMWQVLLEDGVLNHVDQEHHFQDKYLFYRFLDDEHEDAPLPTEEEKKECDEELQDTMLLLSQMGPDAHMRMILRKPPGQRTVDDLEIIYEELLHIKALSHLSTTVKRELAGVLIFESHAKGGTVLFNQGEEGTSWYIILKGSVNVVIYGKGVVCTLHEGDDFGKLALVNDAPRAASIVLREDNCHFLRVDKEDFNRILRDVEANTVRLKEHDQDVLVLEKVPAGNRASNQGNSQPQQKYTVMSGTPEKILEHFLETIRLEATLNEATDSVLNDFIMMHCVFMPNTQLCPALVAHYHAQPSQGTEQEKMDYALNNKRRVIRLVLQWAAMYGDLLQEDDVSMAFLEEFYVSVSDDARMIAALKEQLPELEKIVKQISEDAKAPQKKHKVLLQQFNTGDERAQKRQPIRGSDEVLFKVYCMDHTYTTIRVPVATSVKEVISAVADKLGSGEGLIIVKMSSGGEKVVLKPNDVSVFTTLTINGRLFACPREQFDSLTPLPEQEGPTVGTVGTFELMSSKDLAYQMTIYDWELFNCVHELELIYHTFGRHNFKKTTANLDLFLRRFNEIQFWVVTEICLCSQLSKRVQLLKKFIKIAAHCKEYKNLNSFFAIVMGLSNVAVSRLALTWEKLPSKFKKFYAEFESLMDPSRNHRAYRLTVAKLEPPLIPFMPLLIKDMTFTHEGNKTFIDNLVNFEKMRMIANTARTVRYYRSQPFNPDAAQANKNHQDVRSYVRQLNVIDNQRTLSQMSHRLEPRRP
- log2 fold change [5]: -0.13
- log2 fold change (epoxomicin): -0.038
- log2 fold change [6]: -0.136
- log2 fold change [7]: -0.011
- log2 fold change (rosiglitazone): 0.065
- log2 fold change [3]: -0.036

Target: RPS19 (UniProt M0R2L9)
- log2 fold change (volasertib): 0.492
- log2 fold change [1]: -0.256

Target: RNF26 (UniProt Q9BY78)
Sequence of UniProt Q9BY78 (Q9BY78 whole entry, looked up): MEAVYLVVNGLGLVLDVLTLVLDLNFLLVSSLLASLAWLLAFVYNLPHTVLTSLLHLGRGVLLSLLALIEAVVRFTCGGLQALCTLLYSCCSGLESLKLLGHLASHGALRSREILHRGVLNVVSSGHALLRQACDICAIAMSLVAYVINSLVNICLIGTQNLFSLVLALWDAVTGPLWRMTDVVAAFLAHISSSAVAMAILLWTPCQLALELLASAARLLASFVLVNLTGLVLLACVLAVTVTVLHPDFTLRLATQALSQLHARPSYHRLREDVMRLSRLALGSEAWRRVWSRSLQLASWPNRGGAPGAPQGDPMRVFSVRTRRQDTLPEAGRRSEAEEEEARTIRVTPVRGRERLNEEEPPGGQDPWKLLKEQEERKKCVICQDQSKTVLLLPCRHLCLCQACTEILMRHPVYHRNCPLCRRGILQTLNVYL
- log2 fold change [2]: 0.077
- log2 fold change [7]: 0.017
- log2 fold change (rosiglitazone): -0.131
- log2 fold change [4]: -1.04 (active)

Target: SEMG2 (UniProt Q02383)
- log2 fold change [5]: 0.043
- log2 fold change [1]: 0.15
- log2 fold change (epoxomicin): 0.06
- log2 fold change [2]: 0.035
- log2 fold change (rosiglitazone): 0.049
- log2 fold change [4]: 0.058

Target: RPS3 (UniProt E9PJN9)
- log2 fold change [5]: 0.098
- log2 fold change [2]: -0.125
- log2 fold change [3]: 0.088
- log2 fold change [4]: 0.089

Target: RNF185 (UniProt Q96GF1)
Sequence of UniProt Q96GF1 (Q96GF1 whole entry, looked up): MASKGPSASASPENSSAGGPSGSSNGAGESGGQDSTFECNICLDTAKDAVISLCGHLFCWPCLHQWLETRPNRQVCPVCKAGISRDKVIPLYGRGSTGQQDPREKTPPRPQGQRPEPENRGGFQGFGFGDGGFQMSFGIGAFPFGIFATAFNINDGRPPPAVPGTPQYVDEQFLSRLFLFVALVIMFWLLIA
- log2 fold change [5]: -0.041
- log2 fold change (volasertib): -0.101
- log2 fold change [1]: -0.06
- log2 fold change [6]: 0.02
- log2 fold change [2]: -0.003
- log2 fold change [7]: 0.028
- log2 fold change (rosiglitazone): -0.075
- log2 fold change [4]: 0.09

Target: SAMD4B (UniProt Q5PRF9)
Sequence of UniProt Q5PRF9 (Q5PRF9 whole entry, looked up): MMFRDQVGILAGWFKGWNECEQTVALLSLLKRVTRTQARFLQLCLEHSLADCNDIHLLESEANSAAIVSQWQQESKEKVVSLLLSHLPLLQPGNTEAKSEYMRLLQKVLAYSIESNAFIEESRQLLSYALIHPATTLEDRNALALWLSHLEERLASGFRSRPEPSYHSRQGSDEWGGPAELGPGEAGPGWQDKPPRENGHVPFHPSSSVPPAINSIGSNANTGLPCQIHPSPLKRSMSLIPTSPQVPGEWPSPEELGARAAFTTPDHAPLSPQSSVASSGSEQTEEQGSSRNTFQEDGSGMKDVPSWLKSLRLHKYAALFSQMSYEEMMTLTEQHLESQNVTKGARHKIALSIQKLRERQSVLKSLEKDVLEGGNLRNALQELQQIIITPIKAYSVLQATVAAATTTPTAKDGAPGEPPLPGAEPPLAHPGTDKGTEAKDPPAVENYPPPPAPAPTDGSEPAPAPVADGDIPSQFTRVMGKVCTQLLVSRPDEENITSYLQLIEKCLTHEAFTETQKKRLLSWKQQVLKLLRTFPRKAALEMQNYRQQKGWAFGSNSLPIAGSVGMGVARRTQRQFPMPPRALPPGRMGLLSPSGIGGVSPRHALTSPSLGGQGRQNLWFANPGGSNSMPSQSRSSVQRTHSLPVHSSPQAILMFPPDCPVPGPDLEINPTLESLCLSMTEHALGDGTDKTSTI
- log2 fold change (volasertib): 0.078
- log2 fold change [1]: -0.047
- log2 fold change (epoxomicin): 0.02
- log2 fold change [6]: -0.124
- log2 fold change [2]: 0.023
- log2 fold change (rosiglitazone): -0.008
- log2 fold change [3]: 0.089
- log2 fold change [4]: -0.308

Target: RPS6KA5 (UniProt O75582)
- log2 fold change [5]: 0.024
- log2 fold change (volasertib): -0.529
- log2 fold change (epoxomicin): 0.048
- log2 fold change [6]: -0.127

Target: RABGAP1L isoform 5 (UniProt Q5R372)
- log2 fold change (volasertib): 0.01
- log2 fold change [1]: 0.074
- log2 fold change (epoxomicin): -0.085
- log2 fold change [6]: 0.017
- log2 fold change (rosiglitazone): 0.046
- log2 fold change [3]: 0.059

Target: RBMY1E (UniProt A6NEQ0)
Sequence of UniProt A6NEQ0 (A6NEQ0 whole entry, looked up): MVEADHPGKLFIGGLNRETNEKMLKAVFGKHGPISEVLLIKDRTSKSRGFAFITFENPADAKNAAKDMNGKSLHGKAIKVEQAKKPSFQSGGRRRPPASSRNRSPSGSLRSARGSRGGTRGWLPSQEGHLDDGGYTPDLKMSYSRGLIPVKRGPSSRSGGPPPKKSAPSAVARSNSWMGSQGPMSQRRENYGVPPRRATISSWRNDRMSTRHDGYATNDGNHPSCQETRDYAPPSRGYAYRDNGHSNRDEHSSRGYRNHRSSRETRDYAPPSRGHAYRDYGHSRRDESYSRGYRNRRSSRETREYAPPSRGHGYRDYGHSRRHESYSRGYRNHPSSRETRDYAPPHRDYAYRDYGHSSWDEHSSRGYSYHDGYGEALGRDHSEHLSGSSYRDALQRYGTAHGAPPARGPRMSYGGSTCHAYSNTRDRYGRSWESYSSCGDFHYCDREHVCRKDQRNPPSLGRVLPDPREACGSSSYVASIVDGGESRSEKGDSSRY
- log2 fold change [5]: -0.068
- log2 fold change (volasertib): -0.236
- log2 fold change [1]: -0.034
- log2 fold change [6]: -0.134
- log2 fold change [2]: 0.084
- log2 fold change (rosiglitazone): -0.058
- log2 fold change [4]: -0.199

Target: SDC3 (UniProt O75056)
Sequence of UniProt O75056 (O75056 whole entry, looked up): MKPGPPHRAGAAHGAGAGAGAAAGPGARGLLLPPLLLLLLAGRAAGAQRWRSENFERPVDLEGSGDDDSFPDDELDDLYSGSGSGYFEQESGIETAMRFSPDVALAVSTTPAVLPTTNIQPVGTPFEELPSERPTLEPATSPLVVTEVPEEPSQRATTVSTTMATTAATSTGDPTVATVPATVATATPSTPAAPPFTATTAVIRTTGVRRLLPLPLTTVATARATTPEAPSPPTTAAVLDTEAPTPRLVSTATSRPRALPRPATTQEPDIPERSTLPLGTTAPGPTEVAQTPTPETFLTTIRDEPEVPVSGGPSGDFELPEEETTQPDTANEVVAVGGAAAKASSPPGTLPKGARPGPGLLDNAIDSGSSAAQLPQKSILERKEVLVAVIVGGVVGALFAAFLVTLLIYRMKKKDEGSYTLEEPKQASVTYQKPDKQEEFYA
- log2 fold change [5]: 0.223
- log2 fold change [1]: 0.067
- log2 fold change (epoxomicin): 0.005
- log2 fold change [2]: -0.401
- log2 fold change [7]: 0.006
- log2 fold change [3]: -0.017
- log2 fold change [4]: 0.632

Target: RNF220 isoform 3 (UniProt Q5VTB9)
- log2 fold change (volasertib): -0.31
- log2 fold change [6]: -0.001

Target: RAF1 isoform 2 (UniProt P04049)
Sequence of UniProt P04049 (P04049 whole entry, looked up): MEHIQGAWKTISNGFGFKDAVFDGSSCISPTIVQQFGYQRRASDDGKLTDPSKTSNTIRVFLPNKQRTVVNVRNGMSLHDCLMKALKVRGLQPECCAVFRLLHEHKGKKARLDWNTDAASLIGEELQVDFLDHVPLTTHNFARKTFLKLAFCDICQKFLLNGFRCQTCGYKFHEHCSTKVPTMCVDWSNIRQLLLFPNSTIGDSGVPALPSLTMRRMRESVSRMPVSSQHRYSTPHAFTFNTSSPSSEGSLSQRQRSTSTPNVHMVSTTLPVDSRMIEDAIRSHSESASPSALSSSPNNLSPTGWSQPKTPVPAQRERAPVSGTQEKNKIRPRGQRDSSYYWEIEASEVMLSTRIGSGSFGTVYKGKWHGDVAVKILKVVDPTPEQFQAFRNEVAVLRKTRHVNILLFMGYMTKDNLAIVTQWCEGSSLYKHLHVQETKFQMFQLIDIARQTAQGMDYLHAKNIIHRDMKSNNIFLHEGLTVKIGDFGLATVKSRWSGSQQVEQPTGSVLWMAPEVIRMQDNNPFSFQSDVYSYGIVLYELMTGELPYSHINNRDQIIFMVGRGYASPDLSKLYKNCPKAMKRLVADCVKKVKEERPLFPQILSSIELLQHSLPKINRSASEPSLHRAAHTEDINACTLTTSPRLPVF
- log2 fold change [5]: 0.135
- log2 fold change (volasertib): -0.361
- log2 fold change (epoxomicin): -0.003
- log2 fold change [6]: 0.034
- log2 fold change [2]: -0.241
- log2 fold change [7]: 0.028
- log2 fold change (rosiglitazone): 0.042
- log2 fold change [3]: -0.129
- log2 fold change [4]: -0.222

Target: SAFB2 (UniProt K7EQU4)
- log2 fold change [1]: -0.095
- log2 fold change (epoxomicin): -0.11
- log2 fold change (rosiglitazone): -0.269
